The list is not random: actives were taken first. Their share in the collection is about 11%.
G9a inh: G9a (human) methyltransferase inhibition. Q96KQ7. G9a H3K9 monomethylation, AlphaScreen, 2 h. Potency, µM (series often up to 102 µM), for inactives: top-dose activity, negative = inhibition, most hits filed as inhibitors. actives 8.8% (n = 350,000). AID 504332; note: potency is the fitted concentration of half-maximal effect; nearly all actives have a fitted effect of over 75% in size
Target sequence (Q96KQ7 913-1193 limits assumed): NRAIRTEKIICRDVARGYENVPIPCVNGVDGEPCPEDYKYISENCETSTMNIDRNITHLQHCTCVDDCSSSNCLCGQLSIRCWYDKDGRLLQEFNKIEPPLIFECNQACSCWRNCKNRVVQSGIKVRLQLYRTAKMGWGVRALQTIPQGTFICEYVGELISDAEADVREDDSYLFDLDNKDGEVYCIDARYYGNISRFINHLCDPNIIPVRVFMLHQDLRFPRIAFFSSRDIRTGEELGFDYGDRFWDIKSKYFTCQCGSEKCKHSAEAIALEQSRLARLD
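G9a (20 nM) preincubated 15 min RT with compounds, then 500 nM biotinylated H3K9 peptide and 20 uM SAM added; 2 h RT reaction. Monomethyl-H3K9 product detected by AlphaScreen with anti-H3K9me1 antibody, streptavidin donor and anti-rabbit IgG acceptor beads.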
Sfp PPTase inh: Sfp phosphopantetheinyl transferase inhibition; Biochemical Sfp PPTase activity, qHTS; Potency, µM, without a hit: largest response in the series, negative = inhibition, usual class: inhibitors; actives 3.5% (n = 310,000); Q9F4F7;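 note: the enzyme is Sfp with the accession as filed and its product quenches rhodamine fluorescence; potency is the fitted concentration of half-maximal effect; 0% = enzyme reaction without inhibitor and -100% = no enzyme wells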
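Fluorescence-quenching assay: 15 nM Sfp-PPTase preincubated 15 min at room temperature with compound, then 5 uM rhodamine-CoA and 12.5 uM BHQ-2-labelled YbbR peptide added. Fluorescence (ex 525/em 598 nm) read at start and after 30 min; difference gives rate.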
Tau fluor cs: counter-screen for tau fibril formation inhibitors. Potency, µM (titrated, usually from 57.7 µM), for inactives: at the top dose activity change, negative = decrease. actives 0.93% (n = 280,000). tau K18 P301L Alexa594 fluorescence, heparin fibrillization; note: potency is the fitted concentration of half-maximal effect; nearly all actives have a fitted effect of over 55% in size
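Human tau K18 P301L (15 uM unlabeled, 0.24 uM Alexa 594-labeled) in 100 mM sodium acetate pH 7 with 20 uM heparin, 6 hr at 37 C. ThT 30 uM added, 1 hr ambient; Alexa 594 FP and total fluorescence read at 555/632 nm.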
Tau fibril FP: inhibitors of human tau fibril formation. P10636. K18 P301L tau heparin fibrillization, Alexa594 FP, 6 h. AID 1468. Potency, µM (top dose mostly 57.7 µM), without a hit: at the top dose activity, negative = inhibition, actives largely listed as inhibitors. actives 0.39% (n = 280,000); note: potency is the fitted concentration of half-maximal effect; nearly all actives have a fitted effect of over 55% in size
Target sequence (P10636 561-689 P618L limits assumed): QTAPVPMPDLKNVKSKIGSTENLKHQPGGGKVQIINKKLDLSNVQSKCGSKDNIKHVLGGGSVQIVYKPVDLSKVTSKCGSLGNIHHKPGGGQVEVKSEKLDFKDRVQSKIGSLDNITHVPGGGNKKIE
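Read-out: fluorescence polarization of Alexa 594-labeled tau (0.24 uM), 555 nm excitation, 632 nm emission. Mixtures held 15 uM unlabeled K18 P301L, compound and 20 uM heparin, pH 7 acetate buffer, incubated 6 hr at 37 C.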
FBPA coupling cs: coupling enzyme interference in Giardia aldolase counter-screen. activity change, negative = inhibition, % at 58.2 µM, hits read low. coupling enzyme system counterscreen, AmpLite Red fluorescence. actives 0.67% (n = 290,000); in the data active = activity change below about -30%
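Activity here indicates interference with the coupling reaction, not aldolase inhibition. Compounds at 57.5 uM final met coupling enzymes for 10 min at RT; substrate and AmpLite Red detection followed, with a 525/598 nm fluorescence read after 20 min.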
Tau ThT inhib: inhibitors of human tau fibril formation, thioflavin T binding | AID 1460 | P10636 | Potency, µM (series often up to 57.4 µM), for inactives: at the highest dose activity, negative = inhibition, most hits filed as inhibitors | recombinant tau K18 P301L (four-repeat tau fragment), heparin-induced fibrillization, ThT fluorescence | actives 2.1% (n = 270,000); note: potency is the fitted concentration of half-maximal effect; nearly all actives have a fitted effect of over 55% in size
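Heparin-induced fibrillization of the P301L-mutant K18 repeat-domain fragment of human tau was followed by ThT binding in quantitative high-throughput format.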
* hit, by the source's call; ? = inconclusive; / = no result given; [ ] = another dose, or the depositor's remark. Unless noted, calls come from the whole dose curve; as a rule, active = well fitted curve in the direction sought with a large enough effect; inconclusive = small, poorly fitted or top-dose-only effect, or another doubt; inactive = no such curve, though single readings can be large; an effect the other way counts as inactive or inconclusive. Unless noted, % is set by controls: 0 for no effect and ±100 for the full control effect.

SMILES | G9a inh | Sfp PPTase inh | Tau fluor cs | Tau fibril FP | FBPA coupling cs | Tau ThT inhib
Cc1nn(C)c2c1c(-c1ccccc1)cc(=O)n2Cc1ccccc1C#N | -19%[59 µM] | / | -14% | -1% | / | -15%
Cc1ccc(NC(=O)c2cnc(SCC(=O)N3CCCc4ccccc43)n(C)c2=O)cc1C | -3%[59 µM] | / | -2% | ? | / | -12%
CCN(CC)C(=O)c1c(-c2ccccc2)c(-c2ccccc2)nn(CC)c1=O | 17%[59 µM] | / | -6% | -1% | / | -1%
CCc1n(CC(O)COCc2ccccc2)c2ccccc2[n+]1C (centres undefined) | 45µM* | -4% | 0% | 1% | 1 | -2%
CNC(=O)C1CC(=O)N(CCc2ccc(C)cc2)C1 (centres undefined) | 34% | 14% | / | / | 0 | /
C=Cc1ccc(Cn2c(=O)n(CC3CCC(C(=O)NC(C)C)CC3)c(=O)c3sccc32)cc1 (centres undefined) | 4%[59 µM] | / | 0% | -4% | / | 1%
COc1ccc(NC(=O)N2CC3(CCN(C(=O)c4cccc(F)c4)CC3)C2)cc1 | 5%[12.7 µM] | 10% | / | / | 0 | /
Cc1cc(C)cc(C(=O)Oc2cc(C)[nH]c(=O)c2[N+](=O)[O-])c1 | -13% | 9% | / | / | / | /
C#CCSc1nnc(-c2ccc([N+](=O)[O-])cc2)o1 | 50µM* | 8% | -4% | 5% | 2 | ?
Cc1[nH]c2ccccc2c1/C=N/NC(=O)c1cccc(Br)c1 | -36% | -1% | / | / | 0 | /
Cc1ccc(OCCCNC2CCCC2)cc1 | 13µM* | 6% | -5% | -7% | 1 | -6%
O=C(O)CSCC(=O)c1ccccc1 | -44%[59 µM] | -18% | -5% | 6% | 2 | 5%
O=C(O)CC/C(=N\Nc1ccc(S(=O)(=O)N2CCCC2)cc1[N+](=O)[O-])c1cccs1 | 14µM* | 1% | -17% | 8% | 8 | 32µM*
C[n+]1cn(/N=C/c2ccccc2)c2ccccc21 | 1.6µM* | 3% | 9% | 5% | 3 | 6%
CO[C@H]1COC(=O)[C@H](C)NC(=O)[C@@H](C)COC(=O)[C@H]2CCCN2C(=O)C/C=C\[C@H]1C | / | 10% | -12%[11.6 µM] | 1%[11.6 µM] | 1 | -13%[11.5 µM]
CCOC(=O)N1CCN(C(=O)c2ccc(Cn3c(=S)[nH]c4ccc(Br)cc4c3=O)cc2)CC1 | 1% | 10% | / | / | / | /
O=C(/C=C1\NC2(CCCC2)Cc2ccccc21)C(=O)N/N=C/c1ccc(O)c(O)c1 | 11µM* | 3% | -13% | 1% | 1 | -10%
COc1cc(/C=C/c2[nH]c(=O)[nH]c(=O)c2[N+](=O)[O-])cc(OC)c1O | 9% | -4% | / | / | 7 | /
O=C(COC(=O)c1ccccn1)Nc1cccc(Cl)c1Cl | 50µM* | -2% | -7% | 2% | -1 | -8%
COc1ccc(CCn2c(NN=C(C)C)nc3c2c(=O)[nH]c(=O)n3C)cc1 | -45%[59 µM] | 56µM* | ? | ? | -24 | 22µM*
O=C(O)c1ccc(COc2ccccc2/C=C2\NC(=O)N(Cc3ccccc3F)C2=O)cc1 | ? | ? | -2% | 1% | 1 | -1%
CC1Cc2cc(S(=O)(=O)NCc3ccccc3)ccc2N1C(=O)C1CC1 (centres undefined) | 12%[59 µM] | 17% | / | / | 2 | /
CC1=C(C(=O)N2CCOCC2)C(c2ccc(C)cc2)NC(=S)N1 (centres undefined) | 40µM* | 50µM* | -2% | 6% | 3 | -3%
COc1ccc(C2C(C(=O)c3ccco3)=C(O)C(=O)N2CCN2CCOCC2)cc1 (centres undefined) | 50µM* | 2% | / | / | -1 | /
CC(C)(C)C1CCc2onc(C(=O)Nc3sc4c(c3C#N)CCCC4)c2C1 (centres undefined) | 2.8µM* | / | -20% | ? | / | 32µM*
SMILES | G9a inh | Sfp PPTase inh | Tau fluor cs | Tau fibril FP | FBPA coupling cs | Tau ThT inhib
COCCCNC(=O)CCc1c(C)nc2nc(-c3cc(OC)cc(OC)c3)nn2c1C | -1%[59 µM] | / | -10% | -3% | / | -5%
CCN(CC)c1ccc(C=Nc2ccc(N(C)C)cc2)c(O)c1 | 0.56µM* | 50µM* | ? | ? | -27 | ?
O=C(CCN1C(=O)C2(OCCO2)c2ccccc21)c1ccccc1 | 1% | 12% | -4% | -3% | -2 | -7%
CSc1nsc(SC)c1NC(=O)N1CCCCC1 | 45µM* | 6% | -5% | -9% | 3 | 2%
O=C(CC1(O)C(=O)N(CCc2ccccc2)c2ccccc21)c1ccco1 (centres undefined) | 15% | 9% | 1% | 9% | -1 | -9%
COc1ccc2oc(C(=O)OCC(=O)N(C)CC(=O)Nc3ccc(C)cc3)c(C)c2c1 | 50µM* | / | / | / | / | /
CC(OC(=O)c1ccc2c(c1)S(=O)(=O)c1ccccc1C2=O)C(N)=O (centres undefined) | 45µM* | 0% | / | / | -2 | /
COc1c(Br)cc(/C=N/n2c(-c3ccccc3)n[nH]c2=S)c(O)c1Br | / | 50µM* | / | / | 6 | /
CCC(C)NC(=O)CN1C(=O)c2cccnc2Oc2ccc(C)cc21 (centres undefined) | -5%[59 µM] | / | -1% | -1% | / | -5%
O=C(Cn1cc(/C=N/NC(=O)c2ccccc2Br)c2ccccc21)Nc1ccc(F)cc1 | 8%[59 µM] | ? | 16µM*[quencher] | -7% | 0 | -14%
CC(=O)Nc1ccc(-c2cn3c(n2)SCC3)cc1 | 16%[2.33 µM] | -1% | / | / | 3 | /
Cc1cc(N2CCN(c3ccc(F)cc3)CC2)n2cnnc2n1 | 6%[59 µM] | / | -5% | 1% | / | ?
CCOc1ccc(CNC(=O)c2cc3c(s2)-c2ccccc2OC3)cc1 | 4%[59 µM] | / | -9% | ? | / | 4%
Cc1ccc(N2CC(C(=O)N3CCCCC3)CC2=O)cc1C (centres undefined) | 20% | 16% | / | / | / | /
COc1cc([N+](=O)[O-])ccc1NC(=O)/C=C/C(=O)O | 50µM* | -25% | -12% | 3% | -3 | -13%
COc1ccccc1CNC(=O)CCn1cnc2ccccc2c1=O | 16µM* | / | 1% | 8% | / | -2%
COc1ccc(CNC(=O)CSc2n[nH]c(-c3ccc(OC)cc3)n2)cc1 | -7%[59 µM] | / | 1% | 6% | / | -2%
CCOc1cccc(/C=C/c2ccc3cccc(O)c3n2)c1OC | 18%[2.33 µM] | 79µM* | / | / | -8 | /
Cc1ccc(NC(=S)N(CCCN2CCCC2)Cc2cccn2Cc2ccc(Cl)cc2)cc1Cl | 32µM* | 3% | ? | 0% | 1 | ?
Cn1c(=O)c2cc(S(=O)(=O)NC(Cc3ccccc3)C(=O)NCc3ccco3)ccc2n(C)c1=O (centres undefined) | 63µM* | 0% | -7% | -4% | 0 | ?
